Experimental findings from PubChem BioAssay are described below.

The source made the active and inactive calls.

The target of one assay is Albumin (Bos taurus) (UniProt P02769). Nature of the assay: compounds binding labelled BSA control protein – biochemical, small-molecule microarray, Alexa647 label, 635/667 nm fluorescence, artefact control for SMM control protein annotation, profiling panel (AID 1118).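 Also: score merges 667 nm emission intensity and signal-to-noise per printed compound spot.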 As to conditions: BSA-A647 binding, fluorescence 635 nm, higher = more signal.
The nature of assay [1]: probe aXIP binding to arrayed compounds – biochemical, NeuroSMM set, 635/667 nm fluorescence, primary screen (AID 1119).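 Also: probe is the protein aXip251-270 applied at 1 µg/mL to compound-printed slides; binding of probe to printed compounds measured as 667 nm fluorescence plus signal to noise.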 As to conditions: small-molecule microarray, higher = more signal, called active from +8 up or from −8 down.
A short description of assay [2]: probe aNOTCH3 binding on compound microarray – biochemical, small-molecule microarray, 635/667 nm fluorescence, primary screen (AID 1120).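 Also: probe is a biotin-tagged antibody raised against NOTCH3 rather than NOTCH3 protein; score merges spot fluorescence near 667 nm with spot signal to noise.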 As to conditions: higher = more signal.
A short description of assay [3]: probe aNOTCH2 binding on compound microarray – biochemical, small-molecule microarray, 635/667 nm fluorescence, primary screen (AID 1121).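 Also: score merges feature fluorescence read at 667 nm with its signal to noise.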 The conditions noted are these: higher = more signal.
The target in assay [4] is Carbonic anhydrase 2 (Homo sapiens) (UniProt P00918). In words: compounds binding carbonic anhydrase 2 – biochemical, small-molecule microarray, Alexa647-labelled CAII, profiling panel (AID 1122). As to conditions: CAII-A647 binding fluorescence, higher = more signal.
Assay [5] is described as follows: COS7 lysate on small-molecule microarray, probe aHis, 635 nm (AID 1123).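 Also: z-score combines 667nm fluorescence intensity with signal-to-noise per printed compound spot.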 As to conditions: COS7 cell lysate, fluorescence, higher = more signal.
Assay [6] can be described thus: probe aLAP1 signal on lysate-treated microarray – cell lysate, small-molecule microarray, COS7 lysate, primary screen (AID 1124).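 Also: lysate comes from COS7 cells expressing LAP1 and is applied at 0.3 µg/mL; score merges spot fluorescence near 667 nm with signal-to-noise over triplicate slides.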 The conditions noted are these: probe aLAP1, fluorescence, higher = more signal.
For another assay, the system named is Sam68 (KHDRBS1). Nature of the assay: compounds binding KHDRBS1 protein – biochemical, small-molecule microarray, 635 nm fluorescence, primary screen (AID 1125).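 Also: score merges 667 nm channel intensity with signal to noise over triplicate slides.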 The conditions noted are these: higher = more signal.
Assay [7] concerns Chordin-like protein 2 (CHRDL2). In words: compounds binding chordin-like 2 – biochemical, small-molecule microarray, 635 nm fluorescence, primary screen (AID 1126).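 Also: printed compound slides probed with Chrdl2 protein at 4 µg/mL for 1 h at 4 C; score merges 667 nm emission intensity with signal to noise over three replicate slides.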 As to conditions: fluorescence 635 nm, higher = more signal.
Assay [8] deals with Concanavalin-A (Canavalia ensiformis) (UniProt P02866). Nature of the assay: compounds binding concanavalin A lectin – biochemical, small-molecule microarray, Alexa647 label, 635 nm, artefact control for SMM control protein annotation, primary screen (AID 1127).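 Also: z combines 667 nm emission intensity with signal-to-noise across three replicate slides.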 As to conditions: ConA-A647 binding fluorescence, higher = more signal.
Assay [9] in a line: compounds binding Alexa647 anti-His antibody – biochemical, small-molecule microarray, 635 nm fluorescence, artefact control for SMM control protein annotation, primary screen (AID 1128).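 Also: score merges feature fluorescence with signal-to-noise for each printed compound spot.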 As to conditions: higher = more signal.
Assay [10] deals with Human papillomavirus type 1a E7 protein (residues 1-88). Nature of the assay: HPV1a E7 small-molecule binders, primary screen, biochemical, small-molecule microarray, residues 1-88, 635 nm (AID 1129). The conditions noted are these: small-molecule microarray binding, fluorescence 635 nm; higher = more signal.
In assay [11] the target is Focal adhesion kinase 1 (Homo sapiens) (UniProt Q05397). In words: PTK2 protein binding on printed compound slides – biochemical, small-molecule microarray, 635/667 nm fluorescence, BSA, DTT, primary screen (AID 1130).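 Also: composite of spot emission at 667 nm and signal to noise over triplicate slides.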 As to conditions: 635 nm fluorescence, higher = more signal.
Assay [12] deals with Fibrinogen (Alexa647-labelled). Nature of the assay: Alexa647-fibrinogen binding to printed small molecules – biochemical, small-molecule microarray, 635/667 nm fluorescence, artefact control for SMM control-protein annotation, profiling panel (AID 1131).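 Also: z-score merges 667 nm fluorescence with per-spot signal-to-noise over triplicate slides.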 As to conditions: fibrinogen-A647 binding fluorescence, higher = more signal.
Assay [13] concerns the target Follistatin (Homo sapiens) (UniProt P19883). Nature of the assay: FST protein binding to printed compounds – biochemical, small-molecule microarray, 635/667 nm fluorescence, primary screen (AID 1132). As to conditions: 635 nm fluorescence, higher = more signal.
Assay [14] has as its target Fibroblast growth factor 2 (Homo sapiens) (UniProt P09038). In words: basic fibroblast growth factor binding to printed compounds – biochemical, small-molecule microarray, 635/667 nm fluorescence, primary screen (AID 1133). The conditions noted are these: FGF2, fluorescence 635/667, higher = more signal.
Assay [15] is described as follows: JC-1 mitochondrial potential readout, lung cancer cells – cell-based, A549, JC-1 fluorescence, basal, 24 h, 100 nL, profiling panel (AID 1138).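 Also: A549 lung adenocarcinoma cells under basal conditions with no added stimulus; test concentration not given here.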 As to conditions: higher = more signal.
In another assay the test system is Lefty1. In words: Lefty1 protein binding to printed compounds – biochemical, small-molecule microarray, 635/667 nm fluorescence, primary screen (AID 1139). As to conditions: fluorescence 635/667, higher = more signal.
For assay [16], the system named is wheat germ agglutinin (Triticum aestivum), Alexa647-labelled. In words: Alexa647-WGA lectin binding to printed small molecules – biochemical, small-molecule microarray, 635/667 nm fluorescence, artefact control for SMM control-protein annotation, profiling panel (AID 1140).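 Also: score merges 667 nm feature emission with signal to noise over triplicate slides.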 The conditions noted are these: WGA-A647 binding, 635 nm fluorescence, higher = more signal.

The target of assay [17] is Luciferin 4-monooxygenase (Photinus pyralis) (UniProt P08659). Nature of the assay: inhibition of purified Photinus pyralis luciferase – biochemical, luminescence, purified enzyme, 2006 set, primary screen (AID 1141).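 Also: cell-free assay with purified firefly luciferase at 100 ng per well in PBS; test concentration not given here.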 The conditions noted are these: purified firefly luciferase, SteadyGlo luminescence, 30 min; higher = more signal, called active from +8 up or from −8 down.
Chain of Luciferin 4-monooxygenase (Photinus pyralis) (P08659 whole entry, looked up): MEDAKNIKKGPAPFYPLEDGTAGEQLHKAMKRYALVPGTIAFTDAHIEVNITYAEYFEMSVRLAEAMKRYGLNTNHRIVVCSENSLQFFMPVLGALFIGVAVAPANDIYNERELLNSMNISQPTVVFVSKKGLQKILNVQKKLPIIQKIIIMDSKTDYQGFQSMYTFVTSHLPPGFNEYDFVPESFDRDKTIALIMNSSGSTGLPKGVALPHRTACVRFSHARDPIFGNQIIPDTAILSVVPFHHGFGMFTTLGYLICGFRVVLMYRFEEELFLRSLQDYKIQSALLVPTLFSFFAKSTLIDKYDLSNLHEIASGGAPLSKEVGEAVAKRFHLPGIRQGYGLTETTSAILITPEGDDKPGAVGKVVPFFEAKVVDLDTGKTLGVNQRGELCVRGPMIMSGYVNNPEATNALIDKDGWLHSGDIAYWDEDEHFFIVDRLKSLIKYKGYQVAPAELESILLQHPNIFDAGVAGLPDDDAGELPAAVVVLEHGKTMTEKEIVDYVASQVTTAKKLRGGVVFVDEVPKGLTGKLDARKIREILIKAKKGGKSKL

Chain of Fibroblast growth factor 2 (Homo sapiens) (P09038 whole entry, looked up): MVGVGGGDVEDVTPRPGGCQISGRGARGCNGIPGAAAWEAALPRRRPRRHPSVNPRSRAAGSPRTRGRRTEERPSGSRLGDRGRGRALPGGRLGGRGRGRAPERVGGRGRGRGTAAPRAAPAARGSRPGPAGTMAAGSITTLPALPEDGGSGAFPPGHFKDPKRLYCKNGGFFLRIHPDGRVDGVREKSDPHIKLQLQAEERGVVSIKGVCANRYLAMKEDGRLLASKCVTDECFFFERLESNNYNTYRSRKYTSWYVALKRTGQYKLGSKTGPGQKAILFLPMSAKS
Chain of Follistatin (Homo sapiens) (P19883 whole entry, looked up): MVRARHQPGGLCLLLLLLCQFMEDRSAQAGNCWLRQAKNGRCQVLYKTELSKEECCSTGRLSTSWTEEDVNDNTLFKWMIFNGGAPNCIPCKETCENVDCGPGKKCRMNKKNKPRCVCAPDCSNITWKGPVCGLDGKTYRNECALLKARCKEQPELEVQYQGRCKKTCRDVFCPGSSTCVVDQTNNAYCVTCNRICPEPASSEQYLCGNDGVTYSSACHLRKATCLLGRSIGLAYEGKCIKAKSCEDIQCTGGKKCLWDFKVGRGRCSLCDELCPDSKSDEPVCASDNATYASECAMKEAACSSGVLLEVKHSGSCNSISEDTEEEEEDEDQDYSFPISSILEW
Chain of Focal adhesion kinase 1 (Homo sapiens) (Q05397 whole entry, looked up): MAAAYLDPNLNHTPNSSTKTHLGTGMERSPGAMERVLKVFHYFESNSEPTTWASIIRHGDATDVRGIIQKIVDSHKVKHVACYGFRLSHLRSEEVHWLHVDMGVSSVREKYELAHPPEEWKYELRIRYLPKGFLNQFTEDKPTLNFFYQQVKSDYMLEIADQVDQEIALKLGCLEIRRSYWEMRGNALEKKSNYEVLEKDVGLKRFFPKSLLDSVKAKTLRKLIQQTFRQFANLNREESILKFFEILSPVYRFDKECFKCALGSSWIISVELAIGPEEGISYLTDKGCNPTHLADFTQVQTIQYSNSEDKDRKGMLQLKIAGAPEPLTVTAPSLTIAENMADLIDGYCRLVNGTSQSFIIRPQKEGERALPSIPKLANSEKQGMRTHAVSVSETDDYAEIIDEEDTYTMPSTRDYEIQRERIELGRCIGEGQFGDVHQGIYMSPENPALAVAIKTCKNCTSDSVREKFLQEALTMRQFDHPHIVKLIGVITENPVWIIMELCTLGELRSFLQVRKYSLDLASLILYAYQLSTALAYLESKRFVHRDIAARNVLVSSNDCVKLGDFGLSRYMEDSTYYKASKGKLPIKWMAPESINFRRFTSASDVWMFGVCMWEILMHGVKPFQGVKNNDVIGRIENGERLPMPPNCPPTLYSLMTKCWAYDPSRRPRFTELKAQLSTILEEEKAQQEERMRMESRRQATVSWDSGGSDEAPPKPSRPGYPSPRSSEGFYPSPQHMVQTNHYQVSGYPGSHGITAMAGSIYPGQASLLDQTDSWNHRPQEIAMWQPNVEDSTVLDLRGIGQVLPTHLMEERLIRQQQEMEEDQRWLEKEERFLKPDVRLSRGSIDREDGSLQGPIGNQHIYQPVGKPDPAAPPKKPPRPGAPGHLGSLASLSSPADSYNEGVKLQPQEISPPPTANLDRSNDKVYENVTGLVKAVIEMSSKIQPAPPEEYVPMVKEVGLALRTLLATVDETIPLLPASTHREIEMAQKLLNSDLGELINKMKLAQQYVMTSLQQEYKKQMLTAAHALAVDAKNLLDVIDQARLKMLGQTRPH
Chain of Albumin (Bos taurus) (P02769 whole entry, looked up): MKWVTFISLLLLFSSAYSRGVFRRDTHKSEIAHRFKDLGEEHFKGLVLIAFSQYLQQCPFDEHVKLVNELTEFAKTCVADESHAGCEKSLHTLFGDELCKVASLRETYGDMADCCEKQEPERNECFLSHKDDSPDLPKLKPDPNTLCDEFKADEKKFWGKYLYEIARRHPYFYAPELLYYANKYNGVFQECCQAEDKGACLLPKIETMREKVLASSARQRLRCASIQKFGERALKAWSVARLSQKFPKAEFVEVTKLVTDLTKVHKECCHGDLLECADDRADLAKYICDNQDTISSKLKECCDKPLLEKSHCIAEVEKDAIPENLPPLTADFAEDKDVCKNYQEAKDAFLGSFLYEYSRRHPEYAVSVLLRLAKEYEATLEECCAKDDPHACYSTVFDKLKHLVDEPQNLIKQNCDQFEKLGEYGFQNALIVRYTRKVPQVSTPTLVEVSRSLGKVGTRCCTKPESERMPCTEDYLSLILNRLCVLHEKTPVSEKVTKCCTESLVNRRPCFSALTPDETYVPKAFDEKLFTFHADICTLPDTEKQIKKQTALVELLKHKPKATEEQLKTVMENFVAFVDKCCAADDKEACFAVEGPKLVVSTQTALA
Chain of Concanavalin-A (Canavalia ensiformis) (P02866 whole entry, looked up): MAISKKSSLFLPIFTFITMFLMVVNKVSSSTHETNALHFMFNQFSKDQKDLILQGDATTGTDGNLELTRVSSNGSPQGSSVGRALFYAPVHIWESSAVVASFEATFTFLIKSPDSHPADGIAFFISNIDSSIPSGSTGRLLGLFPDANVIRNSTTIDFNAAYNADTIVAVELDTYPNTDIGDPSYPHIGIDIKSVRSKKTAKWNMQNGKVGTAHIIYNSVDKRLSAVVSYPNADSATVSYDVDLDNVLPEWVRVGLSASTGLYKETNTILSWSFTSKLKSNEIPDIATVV

For `CC(C)N1C(=O)C[C@@](C(=O)NCC(F)(F)F)(c2ccc([N+](=O)[O-])cc2)[C@H]1c1ccc(CO)cc1`, the composite z-score in the assay with Albumin (Bos taurus) was 0.0344; in [2], -0.0636; in assay [3], -0.173; in assay [4], 0.662; in assay [5], 1.22; in assay [6] it was -0.0253. For the same compound, the composite z-score in the assay with Sam68 (KHDRBS1) was 0.933; in assay [7] it was -0.035; in assay [8], 0.688; in assay [9], -0.203; in [10] it was 0.38; in assay [11] it was 0.611. For the same compound, the composite z-score in assay [12] was 0.0938; in assay [13], 0.409; in [14], -0.432; in the assay with Lefty1, 0.343; in assay [16], 0.351. In addition, in assay [1], the composite Z-score is 0.447 (inactive). The z-score in assay [15] was -0.279; in [17], 1.58 (inactive).
In the case of `C=C(/C(=C/C[C@H](OC(C)=O)c1ccccc1OCCO)c1cnc2ccccc2c1)C(C)C`, the composite z-score is 0.0816 with Albumin (Bos taurus); 0.16 in assay [2]; -0.102 in [3]; 0.722 in [4]; 0.202 in assay [5]; -0.0507 in [6]. Also, the composite z-score with Sam68 (KHDRBS1) is 0.461; in [7], 0.384; in assay [8], 0.922; in [9], -0.577; in assay [10], 0.0336; in [11], 0.119. Moreover, the composite z-score in assay [12] was -0.498; in [13] it was 1.3; in [14], 0.58; in the assay on Lefty1, 0.505; in [16], 1.07. Also, in assay [1], the composite Z-score is -0.323 (inactive). The z-score was 1.12 in assay [15] and -1.14 (inactive) in assay [17].
Regarding `O=C1C[C@@](C(=O)NCCN2CCOCC2)(c2ccc([N+](=O)[O-])cc2)[C@@H](c2ccc(CO)cc2)N1CC12CC3CC(CC(C3)C1)C2`, the composite z-score was 0.0577 with Albumin (Bos taurus); 0.0208 in assay [2]; -0.084 in assay [3]; 0.548 in assay [4]; 2.53 in assay [5]; 0.0978 in assay [6]. Further, the composite z-score came to 1.29 in the assay on Sam68 (KHDRBS1); 0.901 in assay [7]; 0.926 in [8]; 2.5 in assay [9]; 1.25 in assay [10]; 0.296 in assay [11]. The composite z-score turned out to be 0.904 in [12]; 1.34 in [13]; 1.13 in assay [14]; 0.646 in the assay with Lefty1; 1.09 in [16]. In assay [1], the composite Z-score is 0.0308 (inactive). Besides, the z-score was -0.712 in assay [15] and -0.988 (inactive) in [17].
Regarding `CCOC(=O)C[C@H]1[C@H](OC(=O)c2cc3ccccc3oc2=O)[C@@H](NC(=O)c2ccccc2)c2cc(OCCCO)ccc2N1C(=O)c1ccc2ccccc2n1`, the composite z-score with Albumin (Bos taurus) was -0.117; in [2], 0.0496; in [3] it was 0.655; in assay [4] it was 0.515; in assay [5], 0.922; in [6], 0.0418. For the same compound, the composite z-score in the assay on Sam68 (KHDRBS1) is 0.845; in assay [7] it was 0.651; in [8], 0.821; in assay [9], 0.255; in assay [10], 0.625; in assay [11], -0.148. Further, the composite z-score in [12] amounted to 0.586; in assay [13] it was 1.19; in assay [14] it was 0.563; in the assay with Lefty1, 0.87; in assay [16] it was 0.345. Also, the composite Z-score in [1] is 0.315 (inactive). The results for the z-score in [15] and in assay [17] were -0.339 and 0.409 (inactive), respectively.
In the case of `[N-]=[N+]=Nc1ccccc1[C@@H]1OC(c2ccc(OCCCO)cc2)=N[C@]1(Cc1ccccc1)C(=O)N1CCOCC1`, the composite z-score with Albumin (Bos taurus) came out at 0.309; in [2], 0.619; in assay [3], 0.0117; in assay [4], 0.312; in assay [5] it was 2.23; in [6], 0.115. Also, the composite z-score turned out to be 1.31 with Sam68 (KHDRBS1); 0.0383 in [7]; 1.09 in assay [8]; 2.31 in [9]; 1.19 in assay [10]; 0.142 in assay [11]. Also, the composite z-score in [12] was 0.862; in [13], 1.26; in [14], 0.749; with Lefty1, 0.0367; in assay [16], 0.923. For the same compound, the composite Z-score in assay [1] was -0.174 (inactive). Further, the z-score in assay [15] was 1.53; in [17] it was -5.98 (inactive).
